Rows were chosen to be rich in hits. Some 12% of all compounds tested hit in one or more screens of this group.
BAZ2B block: blocks human BAZ2B | Q9UIF8 | AlphaScreen BAZ2B-H3K14Ac peptide displacement | Potency, µM (series often up to 114 µM), without a hit: top-dose activity change, negative = inhibition, most hits filed as inhibitors | hit rate 4.4% among 360,000; further: potency means the concentration at half of the fitted maximal effect; on the % scale 0 is the no-effect control and ±100 the full control effect; nearly all actives have a fitted effect of over 60% in size
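Protein-peptide AlphaScreen: BAZ2B 50 nM, b-H3K14Ac 50 nM, 1x PBS pH 7.4 + 0.01% Tween-20. Preincubation 30 min RT; cpd 30 min RT (top 110 uM); beads 20 min RT, light-protected.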
JMJD2A Tudor inh: inhibitors of human JMJD2A Tudor domain; O75164; AlphaScreen JMJD2A-Tudor / H3K4me3 peptide binding; Potency, µM (top dose mostly 114 µM), without a hit: at the top dose activity change, negative = inhibition, most hits filed as inhibitors; hit rate 4.4% among 390,000; further: potency means the concentration at half of the fitted maximal effect; on the % scale 0 is the no-effect control and ±100 the full control effect; nearly all actives have a fitted effect of over 50% in size
Target sequence (O75164 whole entry, looked up, the tested form may be a part): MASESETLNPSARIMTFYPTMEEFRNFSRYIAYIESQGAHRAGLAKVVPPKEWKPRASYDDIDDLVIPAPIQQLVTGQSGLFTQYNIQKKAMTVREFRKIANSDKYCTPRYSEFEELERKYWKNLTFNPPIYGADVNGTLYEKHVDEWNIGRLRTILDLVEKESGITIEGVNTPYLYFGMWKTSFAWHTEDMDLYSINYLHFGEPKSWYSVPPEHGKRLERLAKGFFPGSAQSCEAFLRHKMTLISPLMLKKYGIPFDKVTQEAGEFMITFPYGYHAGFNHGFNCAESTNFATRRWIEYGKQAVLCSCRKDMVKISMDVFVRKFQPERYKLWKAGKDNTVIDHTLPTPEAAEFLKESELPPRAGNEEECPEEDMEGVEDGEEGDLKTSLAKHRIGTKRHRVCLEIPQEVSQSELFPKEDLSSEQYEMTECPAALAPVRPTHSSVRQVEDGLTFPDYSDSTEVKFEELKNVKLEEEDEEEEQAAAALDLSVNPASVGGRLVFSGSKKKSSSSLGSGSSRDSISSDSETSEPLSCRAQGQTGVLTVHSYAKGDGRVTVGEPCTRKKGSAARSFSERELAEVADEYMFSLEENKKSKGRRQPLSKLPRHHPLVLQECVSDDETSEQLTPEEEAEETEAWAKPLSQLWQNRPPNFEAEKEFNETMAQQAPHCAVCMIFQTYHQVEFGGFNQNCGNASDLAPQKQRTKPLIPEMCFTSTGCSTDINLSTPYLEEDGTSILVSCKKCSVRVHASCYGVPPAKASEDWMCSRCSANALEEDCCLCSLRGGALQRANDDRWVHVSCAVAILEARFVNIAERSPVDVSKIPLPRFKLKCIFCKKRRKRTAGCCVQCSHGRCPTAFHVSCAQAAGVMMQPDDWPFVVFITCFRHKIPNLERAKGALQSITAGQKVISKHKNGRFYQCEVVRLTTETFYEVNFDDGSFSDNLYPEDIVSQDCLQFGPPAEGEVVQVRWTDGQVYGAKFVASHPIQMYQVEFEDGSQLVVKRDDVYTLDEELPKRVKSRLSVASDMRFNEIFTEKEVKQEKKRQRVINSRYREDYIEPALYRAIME
G9a inh: blocks human histone lysine methyltransferase G9a; Q96KQ7; G9a H3K9 monomethylation, AlphaScreen, 2 h; Potency, µM (series often up to 102 µM), for inactives: top-dose activity, negative = inhibition, usual class: inhibitors; hit rate 8.8% among 350,000; AID 504332; further: potency means the concentration at half of the fitted maximal effect; on the % scale 0 is the no-effect control and ±100 the full control effect; nearly all actives have a fitted effect of over 75% in size
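AlphaScreen read-out: biotin-H3K9 peptide (500 nM) methylation by 20 nM enzyme with 20 uM SAM, 2 h at room temperature after 15 min compound preincubation; anti-monomethyl H3K9 antibody plus donor/acceptor beads, 10 min dark.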
PI5P4K alpha inh: PI5P4K alpha (human) kinase inhibition; P48426; PI5P4Kalpha enzyme, ADP-Glo luminescence, 60 min; active compounds read low; max response, %; hit rate 1.2% among 330,000; AID 652105; active means max response of -50% or lower; inconclusive means between -30% and -50%; inactive means -30% or higher; further: value at the top dose of about 77 µM; on the % scale 0 is the no-effect control and ±100 the full control effect
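Controls without substrate or without enzyme flank wells where PI5P4Kalpha converts substrate using 5 microM ATP (final). Incubation lasts 60 minutes at room temperature; ADP formed is read by ADP-Glo luminescence.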
PLK1 PBD block: blocks phosphopeptide binding to human PLK1 polo-box domain; P53350; Plk1 PBD binding of FITC phosphopeptide, fluorescence polarization; Potency, µM, inactives show max response, negative = inhibition, actives largely listed as inhibitors; hit rate 2.8% among 360,000; AID 720504; further: potency means the concentration at half of the fitted maximal effect; series mostly up to about 57 µM; on the % scale 0 is the no-effect control and ±100 the full control effect; nearly all actives have a fitted effect of over 65% in size
HP1b chromo inh: HP1-beta chromodomain-methylated histone interaction inhibition. P83916. AlphaScreen HP1-beta / biotin-H3K9me3 peptide binding. Potency, µM (top dose mostly 114 µM), inactives show top-dose activity change, negative = inhibition, actives largely listed as inhibitors. hit rate 0.56% among 390,000. AID 540317; further: potency means the concentration at half of the fitted maximal effect; nearly all actives have a fitted effect of over 70% in size
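AlphaScreen: HP1-beta (50 nM) preformed 30 min with biotin-H3(1-18)K9me3 peptide (50 nM) in PBS pH 7.4, 0.01% Tween-20. Compound added for 30 min at RT, then streptavidin donor/nickel chelate acceptor beads (10 ug/mL) for 30 min.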
An asterisk follows results filed as active; ? = inconclusive; · = no result shown; ! = not confirmed by another sample; [ ] = dose if it differs, or a comment. Unless noted, the call rests on the fitted dose curve; in most records, active means well fitted curve in the direction sought with a large enough effect; inconclusive means small, poorly fitted or top-dose-only effect, or another doubt; inactive means no such curve, though single readings can be large; an effect the other way counts as inactive or inconclusive.

SMILES	BAZ2B block	JMJD2A Tudor inh	G9a inh	PI5P4K alpha inh	PLK1 PBD block	HP1b chromo inh
O=C(O)c1c2c(nc3ccc(Cl)cc13)CCC2	?	-23%	40µM*	4	-21%	14%
CCCCC(=O)Nc1cccc(NC(=O)c2cccc([N+](=O)[O-])c2)c1	-25%	-12%	-34%	0	-6%	43%
CCOC(=O)C1=CCC(c2ccc(C)cc2)N(S(=O)(=O)c2ccc(C)cc2)C1 (configuration not stated)	·	·	·	9	-7%	·
Cc1ccc(-c2nc3ncccn3c2N)cc1	·	·	·	-8	-4%	·
COc1ccc(Cc2n[nH]c(=S)n2C)cc1Br	11%	20µM*	?	-1	-7%	5%
O=[N+]([O-])c1ccc(CN2CCC(Cc3ccccc3)CC2)cc1	50µM*	28µM*	?	1	-4%	?
CC(C)CC1=C/C(=C/c2ccc(-c3ccccc3)o2)C(=O)O1	45µM*	?	13µM*	-68*	11µM*	?
C/C(=N\Nc1ccc(S(=O)(=O)Nc2ccc(Cl)cc2)cc1[N+](=O)[O-])c1ccc(N2CCOCC2)cc1	7.9µM*	5µM*	8.9µM*	6	-8%	?
CCn1ccnc1CN1CCCC(CO)(Cc2cccc(OC)c2)C1 (configuration not stated)	89µM*	-25%	-6%	0	-10%	17%
Cc1ccc(C2C(C(=O)c3cc4ccccc4o3)=C(O)C(=O)N2c2cc(C)on2)cc1 (configuration not stated)	?	?	0%[0.0925 µM]	-52*	19µM*	-25%[57 µM]
COc1ccc2ccc3c(c2c1)N=CC1(O3)N(C)c2ccccc2C1(C)C (configuration not stated)	-10%	45µM*	5.6µM*	·	-24%	?
COc1ccc(C(=S)N2CCCC2)cc1OC	10%	-12%	23%[59 µM]	1	-3%	33%
O=C(OC(c1ccccc1)c1nccc2ccccc12)c1cc([N+](=O)[O-])cc([N+](=O)[O-])c1 (configuration not stated)	?	?	10µM*	4	-7%	?
CCNc1ccccc1CP(=O)(c1ccccc1)c1ccccc1O (configuration not stated)	40µM*	50µM*	?	?	21µM*	32µM*
COc1ccc2nc(-c3cccc(N)c3)[nH]c2c1	-18%	-15%	1%[59 µM]	-17	-4%	7%
Cc1cc(C)cc(N2Cc3ccccc3C2)c1	-6%	-24%	10µM*	7	-5%	35%
COc1cc(OC)c(C(=O)Nc2ccc(S(=O)(=O)N3CCCCC3)cc2)cc1OC	7%	-14%	1%[0.501 µM]	-1	-5%	13%
CCCCCn1c(SCCc2ccccc2)nc2c1c(=O)[nH]c(=O)n2C	14%	-14%	-5%	-4	-9%	27%
COc1ccc(C2C=C(c3ccc(C)cc3)Nc3ncnn32)cc1 (configuration not stated)	?	-12%	?	10	0%	19%
Nc1ccccc1N=c1ssnc1Cl	50µM*	?	1.3µM*	?	4.7µM*	-13%
Cc1cc(S(=O)(=O)NCC(c2ccc(F)cc2)N2CCN(C)CC2)ccc1F (configuration not stated)	10%	-17%	?	2	-8%	-10%
COCCNC(=O)c1c[nH]n2c(=O)cc(C3CCN(C(=O)OC(C)(C)C)CC3)nc12	-21%	-8%	56µM*	0	0%	25%
CC(C)c1ccccc1NC(=O)Nc1nc(C(N)Cc2ccc(C(F)(F)F)cc2)cs1 (configuration not stated)	·	·	·	-28	-2%	·
Cc1ccc(C(=O)CCS(=O)(=O)c2ccc(Cl)cc2)cc1	0%	-14%	1%	5	?	38%
N#CC(C#N)=C1C=CC=CN1/C(=C\c1ccccc1Cl)C(=O)c1ccccc1	?	50µM*	14µM*	-21	1.7µM*	?
SMILES	BAZ2B block	JMJD2A Tudor inh	G9a inh	PI5P4K alpha inh	PLK1 PBD block	HP1b chromo inh
CC(C)(C)c1cc(C(=O)NCc2cc(F)cc3c2OCOC3)n(Cc2ccccc2)n1	1%	-7%	-6%	13	-1%	29%
Cc1nnc(SCC(=O)N2CC(=O)Nc3ccccc32)n1Cc1ccccc1	0%	0%	-38%	0	-12%	41%
Cn1c(SCC(=O)O)nnc1-c1cccc(NC(=O)c2cccc3ccccc23)c1	-13%	-4%[11.4 µM]	32µM*	-17	-18%	33%
O=C(COC(=O)/C=C/c1ccco1)Nc1ncc(C(F)(F)F)cc1Cl	45µM*	35µM*	22µM*	-1	-25%	50µM*
CCOc1ccccc1NC(=O)c1c(NCc2sccc2C)sc2c1CCC(C)C2 (configuration not stated)	-29%	-29%	-29%[59 µM]	·	·	-4%
Cc1cc(OCCN2CCCCCC2)ccc1[N+](=O)[O-]	56µM*	?	25µM*	-1	-11%	?
C=CCn1c(SCC(=O)N(CCOC)c2c(N)n(CC(C)C)c(=O)[nH]c2=O)nc2ccccc21	7%	-3%	4%[0.501 µM]	-3	-10%	19%
CCOC(=O)[C@]12CCCC=C1N(Cc1cccc3ccccc13)C(=O)[C@H](CC(=O)NCc1cccs1)C2	·	·	·	8	-7%	·
CCOc1ccc(NC(=O)CCC(=O)c2ccc(Br)cc2)cc1	-38%	-26%	23%	7	21µM*	0%
CCN(CC)S(=O)(=O)c1ccc(C)c(NC(=O)CNc2cccc(S(=O)(=O)N3CCCC3)c2)c1	6%	-33%	-8%	-1	-4%	5%
COc1cccc(N2CCN(C(=O)CCCCCNc3nc(=S)[nH]c4ccccc34)CC2)c1	32µM*	-33%	-46%	0	0%	-3%
COc1ccc(-c2oc3ncn4nc(COc5ccc(C)cc5)nc4c3c2-c2ccc(OC)cc2)cc1	-19%	0%	1%[59 µM]	·	·	34%
Cc1nnc(NC(=O)COc2ccccc2)s1	-6%	-26%	?	·	-1%	9%
CCNC(=S)N/N=C(\C)c1cc2ccccc2o1	?	?	12%[59 µM]	0	-16%	?
Cc1cc(=O)n2[nH]c(CCC(=O)O)nc2n1	-3%	-11%	-36%	1	-10%	1%
